The nature of experiment [1]: qHTS assay to identify small molecule antagonists of the retinoid acid receptor (RAR) signaling pathway - cell viability counter screen (AID 1159551). Further: nearly all actives have a fitted effect of over 35% in size. Further: potency means the concentration at half of the fitted maximal effect. In outline:
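C3RL4 cells were seeded overnight at 37 C, then treated with compounds plus 1 uM (final) retinol for 6 h at 37 C. Viability was read as ATP by CellTiter-Glo luminescence after 30 min at room temperature.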
(qHTS replaces the single test concentration by a dilution series.)

The nature of experiment [2]: qHTS assay to identify small molecule antagonists of the retinoic acid receptor (RAR) signaling pathway (AID 1159552; further: nearly all actives have a fitted effect of over 50% in size; further: potency means the concentration at half of the fitted maximal effect). A digest of the protocol: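 Retinol at 1 uM final stimulated RARE-luciferase expression in C3RL4 cells exposed to test compounds for 6 hr at 37 C. Reduced luminescence, read 30 min after detection reagent, indicated pathway antagonism.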
A short description of experiment [3]: qHTS assay to identify small molecule agonists of the retinoic acid receptor (RAR) signaling pathway (AID 1159553). Further: potency means the concentration at half of the fitted maximal effect. In outline: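 C3RL4 cells carrying a RARE luciferase reporter were plated overnight at 37 C, then exposed to compounds in DMSO for 6 hr at 37 C and 5% CO2. Luminescence was read 30 min after luciferase reagent addition at room temperature.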
Experiment [4] deals with Luciferin 4-monooxygenase (Photinus pyralis) (UniProt P08659). Nature of the experiment: qHTS assay to identify small molecule inhibitors of firefly luciferase (AID 1224835). Further: nearly all actives have a fitted effect of over 25% in size. Further: potency means the concentration at half of the fitted maximal effect. In outline:
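Inhibition of purified Photinus luciferase is measured by luminescence. Substrate levels (D-luciferin, ATP) sit at their KM values. Each compound is tested in a concentration series.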

Experiment [5] is described as follows: qHTS assay to identify small molecule agonists of the constitutive androstane receptor (CAR) signaling pathway - cell viability counter screen (AID 1224836). Further: nearly all actives have a fitted effect of over 45% in size. Further: potency means the concentration at half of the fitted maximal effect. A digest of the protocol:
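Cells were seeded and incubated 4 hrs. Compounds were added across 15 concentrations together with PK11195 at 0.75 uM final. Plates were incubated 23 hrs at 37 C. CellTiter-Fluor was added and fluorescence measured.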

Experiment [6] is described as follows: qHTS assay to identify small molecule antagonists of the constitutive androstane receptor (CAR) signaling pathway - cell viability counter screen (AID 1224837). Further: nearly all actives have a fitted effect of over 45% in size. Further: potency means the concentration at half of the fitted maximal effect. A digest of the protocol:
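HepG2 cells stably expressing hCAR and a CYP2B6-2.2kb reporter were plated and pre-incubated 4 hr at 37 C/5% CO2, then given compounds at 15 concentrations plus 50 nM CITCO (final). After 23 hr, viability was read by CellTiter-Fluor fluorescence.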

Experiment [7] is described as follows: qHTS assay to identify small molecule antagonists of the estrogen related receptor signaling pathway with the pleiotropic PPARgamma coactivator (PGC) from Tox21 10K library - cell viability counter screen (AID 1224840; active means well fitted cell-killing curve with a large enough effect in the repeat runs, not every such curve was filed as active; further: nearly all actives have a fitted effect of over 40% in size; further: potency means the concentration at half of the fitted maximal effect). A digest of the protocol:
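PGC/ERR cells were seeded at 2,000 cells/well and left 6 hours at 37 C/5% CO2 before pin-tool addition of compounds in DMSO. After 17.5 hours at 37 C, CellTiter-Fluor was added and fluorescence read 30 minutes later.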

A short description of experiment [8]: qHTS assay to identify small molecule agonists of the estrogen related receptor signaling pathway with the pleiotropic PPARgamma coactivator (PGC) from Tox21 10K library (AID 1224842). Further: nearly all actives have a fitted effect of over 15% in size. Further: potency means the concentration at half of the fitted maximal effect. A digest of the protocol: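 Luminescence from One-Glo (30 min, room temperature) measured after PGC/ERR cells had 18 h at 37 C with pinned compound (23 nL in DMSO). Cells had been seeded at 2,000 per well and pre-incubated 6 h.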

Experiment [9] deals with Thyrotropin receptor (Homo sapiens) (UniProt P16473). Briefly: qHTS assay to identify small molecule agonists of the thyroid stimulating hormone receptor (TSHR) signaling pathway (AID 1224843; calls by dose curve; further: nearly all actives have a fitted effect of over 45% in size; further: potency means the concentration at half of the fitted maximal effect). A digest of the protocol: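 Screening of the Tox21 10K collection used HEK293 cells engineered with TSHR at 800 cells per well. After a 30-min room-temperature compound exposure, HTRF cAMP reagents were added and fluorescence recorded 1 h later.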

A short description of experiment [10]: qHTS assay to identify small molecule agonists of the hypoxia (HIF-1) signaling pathway - cell viability counter screen (AID 1224844; calls by dose curve; further: nearly all actives have a fitted effect of over 50% in size; further: potency means the concentration at half of the fitted maximal effect). In outline:
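HRE-bla ME-180 cells in medium with 0.5% dialyzed FBS were preincubated 5 hrs at 37C, exposed to compounds for 17 hrs, then viability was read as CellTiter-Glo luminescence after 30 min at room temperature, in the reporter wells.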

In experiment [11] the target is Nuclear receptor subfamily 1 group I member 3 (Homo sapiens) (UniProt Q14994). Nature of the experiment: qHTS assay to identify small molecule agonists of the constitutive androstane receptor (CAR) signaling pathway (AID 1224839). Further: nearly all actives have a fitted effect of over 15% in size. Further: potency means the concentration at half of the fitted maximal effect. A digest of the protocol: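 Cells were plated and incubated 4 hrs, then dosed with compounds at 15 concentrations. PK11195 was added to 0.75 uM final. After 24 hrs at 37 C, luciferase luminescence was measured.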

Experiment [12] in a line: qHTS assay to identify small molecule antagonists of the estrogen related receptor (ERR) signaling pathway from Tox21 library - cell viability counter screen (AID 1224834). Further: nearly all actives have a fitted effect of over 30% in size. Further: potency means the concentration at half of the fitted maximal effect. A digest of the protocol: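 ERR reporter cells were plated 6 h before compound addition, then exposed to test compounds in DMSO for 17.5 h at 37 C. Viability was read as CellTiter-Fluor fluorescence after a 30-minute incubation at 37 C.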

The target in experiment [13] is Nuclear receptor subfamily 1 group I member 3 (Homo sapiens) (UniProt Q14994). Nature of the experiment: qHTS assay to identify small molecule antagonists of the constitutive androstane receptor (CAR) signaling pathway (AID 1224838). Further: nearly all actives have a fitted effect of over 40% in size. In outline:
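HepG2 cells stably co-transfected with hCAR and a CYP2B6-2.2kb luciferase reporter were seeded 4 h before compound addition at 15 concentrations. Cells were stimulated with 50 nM CITCO (final) for 24 h at 37 C; luciferase luminescence was then read.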

Experiment [14] in a line: qHTS assay to identify small molecule antagonists of the estrogen related receptor signaling pathway with the pleiotropic PPARgamma coactivator (PGC) from Tox21 10K library (AID 1224841; call rule not given here; further: actives are mostly falling curves and most rising ones were filed inactive; nearly all actives have a fitted effect of over 50% in size; further: potency means the concentration at half of the fitted maximal effect). In outline: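 PGC/ERR reporter cells were seeded at 2,000 cells/well and held 6 hours at 37 C/5% CO2 before pin-tool addition of compounds in DMSO. After 18 hours at 37 C, One-Glo was added and luminescence read after 30 minutes at room temperature.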

Inconclusive results are not listed. Calls of active or inactive are those of the source. Unless noted, the call rests on the fitted dose curve; in most records, active means well fitted curve in the direction sought with a large enough effect in the repeat runs; inconclusive means weak or mixed curves; inactive means no such curve, though single readings can be large; an effect the other way counts as inactive or inconclusive.

Sequence of Thyrotropin receptor (Homo sapiens) (P16473 whole entry, looked up): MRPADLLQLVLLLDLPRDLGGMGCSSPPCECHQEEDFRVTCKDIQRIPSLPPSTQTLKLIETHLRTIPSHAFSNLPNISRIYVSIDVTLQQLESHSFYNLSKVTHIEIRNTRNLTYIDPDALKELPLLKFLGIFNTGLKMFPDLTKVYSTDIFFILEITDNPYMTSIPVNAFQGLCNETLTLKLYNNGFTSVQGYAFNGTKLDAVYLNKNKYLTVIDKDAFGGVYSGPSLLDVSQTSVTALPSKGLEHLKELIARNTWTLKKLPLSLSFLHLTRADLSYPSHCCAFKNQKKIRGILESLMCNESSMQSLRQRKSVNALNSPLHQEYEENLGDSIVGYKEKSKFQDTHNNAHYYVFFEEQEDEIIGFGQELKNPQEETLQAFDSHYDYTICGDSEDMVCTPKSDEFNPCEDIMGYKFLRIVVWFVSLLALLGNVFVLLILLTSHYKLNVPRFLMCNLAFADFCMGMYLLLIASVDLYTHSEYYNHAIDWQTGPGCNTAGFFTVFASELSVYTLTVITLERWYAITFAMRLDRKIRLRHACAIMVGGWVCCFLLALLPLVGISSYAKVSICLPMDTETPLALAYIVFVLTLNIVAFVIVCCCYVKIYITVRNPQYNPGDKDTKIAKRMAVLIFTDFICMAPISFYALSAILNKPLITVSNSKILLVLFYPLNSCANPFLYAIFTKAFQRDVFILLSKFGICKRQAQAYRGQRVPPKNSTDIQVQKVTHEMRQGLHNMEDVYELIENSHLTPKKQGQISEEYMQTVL
Sequence of Luciferin 4-monooxygenase (Photinus pyralis) (P08659 whole entry, looked up): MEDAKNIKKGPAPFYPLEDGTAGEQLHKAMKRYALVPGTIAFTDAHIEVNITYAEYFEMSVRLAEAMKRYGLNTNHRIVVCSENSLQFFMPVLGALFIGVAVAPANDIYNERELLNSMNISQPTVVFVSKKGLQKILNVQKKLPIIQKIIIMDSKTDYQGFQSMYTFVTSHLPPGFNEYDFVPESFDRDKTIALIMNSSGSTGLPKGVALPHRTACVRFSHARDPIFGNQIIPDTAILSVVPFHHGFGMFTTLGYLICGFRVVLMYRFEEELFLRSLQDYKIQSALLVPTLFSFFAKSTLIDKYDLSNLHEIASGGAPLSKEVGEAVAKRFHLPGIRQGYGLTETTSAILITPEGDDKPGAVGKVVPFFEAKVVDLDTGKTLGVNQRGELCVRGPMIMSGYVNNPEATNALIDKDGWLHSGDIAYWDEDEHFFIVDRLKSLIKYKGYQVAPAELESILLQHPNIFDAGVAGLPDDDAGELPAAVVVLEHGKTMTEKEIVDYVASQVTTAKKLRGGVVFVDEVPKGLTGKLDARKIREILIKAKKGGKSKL
Sequence of Nuclear receptor subfamily 1 group I member 3 (Homo sapiens) (Q14994 whole entry, looked up): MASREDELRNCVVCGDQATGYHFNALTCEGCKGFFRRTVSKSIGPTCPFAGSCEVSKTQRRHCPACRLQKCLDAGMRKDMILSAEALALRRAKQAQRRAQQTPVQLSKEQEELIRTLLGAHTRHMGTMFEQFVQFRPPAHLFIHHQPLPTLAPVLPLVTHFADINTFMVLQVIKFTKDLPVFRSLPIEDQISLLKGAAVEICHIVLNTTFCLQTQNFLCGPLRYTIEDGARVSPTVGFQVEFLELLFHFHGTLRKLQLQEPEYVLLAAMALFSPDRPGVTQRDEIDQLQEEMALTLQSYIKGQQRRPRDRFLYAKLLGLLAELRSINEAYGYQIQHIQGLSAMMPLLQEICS

For `CCN(C(=O)N(CC)c1ccccc1)c1ccccc1`, the Potency result in experiment [1], in experiment [2], in experiment [3], in [4], in experiment [5] and in [6] was “inactive” in each case. The Potency result in experiment [7], in experiment [8] and in [10] was “inactive” throughout. For the same compound, the Potency in experiment [9] is 61.1 µM (active).
In the case of `N=C1C=CC(=C(c2ccc(N)cc2)c2ccc(N)cc2)C=C1`, the Potency in experiment [1] was 19.3 µM (active); in [2] it was 13.7 µM (active); in experiment [4] it was 20 µM (active); in experiment [5], 34.4 µM (active); in [6], 27.3 µM (active). The Potency result in experiment [3], in experiment [11], in experiment [8] and in experiment [10] was “inactive” each time.
As for `Cc1onc(-c2ccccc2Cl)c1C(=O)N[C@@H]1C(=O)N2[C@@H]1SC(C)(C)[C@@H]2C(=O)O`, the Potency result in experiment [1], in experiment [2], in experiment [3], in experiment [12], in [4] and in [7] was “inactive” in each case. The Potency entry in experiment [9] and in experiment [10] was “inactive” in each case.
`COc1ccc(C(=O)/C(Br)=C\C(=O)O)cc1`: the Potency entry in experiment [1], in [2], in experiment [6], in experiment [13], in experiment [14] and in [9] was “inactive” in each case. Besides, the Potency in experiment [3] is 27.3 µM (active); in experiment [12], 54.5 µM (active); in [8], 24.3 µM (active).
Consider `Cc1cc(N)c(S(=O)(=O)O)cc1Cl`, for which the Potency result in experiment [1], in experiment [2], in [3], in experiment [4], in [5] and in experiment [6] was “inactive” each time. Further, the Potency entry in experiment [7], in experiment [14], in experiment [8], in [9] and in experiment [10] was “inactive” each time.
As for `CCC(Cl)C(Cl)C(Cl)CC(Cl)C(Cl)C(C)Cl` (stereo unspecified), the Potency entry in [1], in [2], in experiment [3], in experiment [12], in experiment [4] and in experiment [5] was “inactive” throughout. Besides, the Potency entry in experiment [6] and in experiment [7] was “inactive” each time.
Take `C/C=C(\C)C(=O)OCc1ccccc1`: the Potency result in experiment [1], in experiment [2], in [12], in [5], in experiment [6] and in experiment [7] was “inactive” in each case. Besides, the Potency result in [14], in experiment [8], in experiment [9] and in experiment [10] was “inactive” throughout. The Potency in [4] is 63.3 µM (active).
On to `Cc1cc(O)c(C(C)(C)C)cc1C(C)(C)C`, for which the Potency was 43.3 µM (active) in experiment [1]; 54.5 µM (active) in [2]; 54.5 µM (active) in experiment [12]; 61.1 µM (active) in experiment [5]; 48.6 µM (active) in experiment [7]; 43.6 µM (active) in experiment [10]. Further, the Potency entry in experiment [4], in [11] and in experiment [8] was “inactive” each time.
Take `O=C(NOCC1CC1)c1ccc(F)c(F)c1Nc1ccc(I)cc1Cl`: the Potency result in experiment [1], in experiment [2], in [4], in [5], in experiment [6] and in experiment [8] was “inactive” in each case. The results for the Potency in experiment [12] and in [14] were 18.8 µM (active) and 11.9 µM (active), respectively.
With `CCCN(CCC)c1c([N+](=O)[O-])cc(C(F)(F)F)c(N)c1[N+](=O)[O-]`, the Potency was 60.9 µM (active) in [1]; 30.5 µM (active) in experiment [2]; 48.4 µM (active) in experiment [12]; 68.4 µM (active) in [6]; 13.6 µM (active) in [11]; 43.1 µM (active) in experiment [7]. Further, the Potency in experiment [14] is 38.5 µM (active); in experiment [9] it was 6.09 µM (active); in experiment [10], 13.8 µM (active). Further, the Potency result in [4] and in experiment [8] was “inactive” throughout.
Regarding `O=C(NO)C1(NS(=O)(=O)c2ccc(Oc3ccc(F)cc3)cc2)CCOCC1`, the Potency entry in experiment [1], in [2], in [3], in experiment [4], in [5] and in experiment [6] was “inactive” in each case. In addition, the Potency entry in experiment [7] and in experiment [10] was “inactive” each time.
With `CCC(C)(C)C1CCCCC1OC(C)=O` (stereo unspecified), the Potency result in experiment [1], in [2], in experiment [12], in [4], in [5] and in experiment [6] was “inactive” throughout. Also, the Potency entry in experiment [11], in experiment [7], in experiment [8], in [9] and in experiment [10] was “inactive” throughout.
Take `Oc1c(Cl)cc(Cl)c2cccnc12`: the Potency entry in experiment [1], in experiment [2], in experiment [4], in experiment [5], in experiment [11] and in experiment [8] was “inactive” in each case. Further, the Potency entry in experiment [9] was “inactive”. The figures for the Potency in experiment [12] and in experiment [7] were 13.3 µM (active) and 26.6 µM (active), respectively.
With `Cc1cc(O)c(C(C)(C)C)cc1Sc1cc(C(C)(C)C)c(O)cc1C`, the Potency in experiment [1] was 61 µM (active); in [12], 30.6 µM (active); in [5] it was 48.5 µM (active); in experiment [6], 54.4 µM (active); in experiment [7], 30.6 µM (active); in experiment [14] it was 21.6 µM (active). The Potency in experiment [9] was 9.67 µM (active); in experiment [10] it was 9.75 µM (active). The Potency result in experiment [2], in experiment [4], in experiment [11] and in [8] was “inactive” in each case.
For `CCCCCCCCOC(=O)c1ccc(O)cc1`, the Potency entry in [1], in experiment [2], in [3], in [5], in experiment [6] and in experiment [7] was “inactive” in each case. For the same compound, the Potency entry in experiment [9] was “inactive”. In addition, the Potency in experiment [10] was 48.8 µM (active).
Turning to `CN(C)CCCOC1(Cc2ccccc2)CCCCCC1`, the Potency result in experiment [1], in experiment [2], in [3], in experiment [4], in experiment [5] and in [6] was “inactive” throughout. Moreover, the Potency entry in [7], in [9] and in [10] was “inactive” in each case.
With `NNC(=O)c1cccc(C(=O)NN)c1`, the Potency result in experiment [1], in experiment [2], in experiment [12], in experiment [4], in experiment [5] and in [6] was “inactive” each time. Also, the Potency entry in experiment [13], in [11], in experiment [7] and in experiment [10] was “inactive” each time.
Turning to `[Cl][Bi]([Cl])([c]1ccccc1)([c]1ccccc1)[c]1ccccc1`, the Potency in experiment [1] was 54.2 µM (active); in [2] it was 3.83 µM (active); in experiment [12], 13.6 µM (active); in experiment [4] it was 12.6 µM (active); in experiment [5] it was 21.6 µM (active); in experiment [6], 19.2 µM (active). Moreover, the values for the Potency in experiment [7], in experiment [9] and in experiment [10] were 6.08 µM (active), 2.16 µM (active) and 19.4 µM (active), respectively. In addition, the Potency result in experiment [11] is “inactive”.

Source of the values: PubChem BioAssay (Tox21).
